# Laboratory results from PubChem BioAssay (NCATS).
# Inconclusive results are not listed. Active and inactive are the calls of the source. Unless noted, calls come from the whole dose curve; as a rule, active = well fitted curve in the direction sought with a large enough effect; inconclusive = small, poorly fitted or top-dose-only effect, or another doubt; inactive = no such curve, though single readings can be large; an effect the other way counts as inactive or inconclusive.
# How the values were obtained:
# [1] = P-glycoprotein substrates identified in KB-3-1 adenocarcinoma cell line, qHTS therapeutic library screen (AID 1346986); note: nearly all actives have a fitted effect of over 60% in size;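 note: potency is the fitted concentration of half-maximal effect; potency is for cytotoxicity meaning loss of cell viability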
# How it was run: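 72 h cell-killing screen, 500 cells/well, CellTiter-Glo luminescence. Paired lines KB-3-1/KB-8-5-11; P-gp dependence checked by tariquidar co-treatment and HEK-293 MDR-19 versus empty-vector cells.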
# [2] = P-glycoprotein substrates identified in KB-8-5-11 adenocarcinoma cell line, qHTS therapeutic library screen (AID 1346987); note: nearly all actives have a fitted effect of over 65% in size; note: potency is the fitted concentration of half-maximal effect
# How it was run: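 Luminescence from CellTiter-Glo, read 5 min after addition, quantified survival of KB-8-5-11 (P-gp-overexpressing) cells exposed to compounds for 72 h. AC50 was derived from concentration-response curves.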
# [3] = Primary qHTS for inhibitors of nuclear receptor binding SET domain protein 2 (NSD2) in an isogenic RCH-ACV NSD2 p.E1099K mutant (9B) (AID 1645876); note: nearly all actives have a fitted effect of over 70% in size; note: potency is the fitted concentration of half-maximal effect
# [4] = Primary qHTS for inhibitors of nuclear receptor binding SET domain protein 2 (NSD2) in an RCH-ACV wild type WT cells (2C) (AID 1645877); note: nearly all actives have a fitted effect of over 70% in size; note: potency is the fitted concentration of half-maximal effect
# [5] = molecular target: Glutathione peroxidase 1 (Homo sapiens) (UniProt P07203); experiment: Primary qHTS Assay for Inhibitors of Recombinant Selenoprotein Glutathione Peroxidase 1 (GPX1) (AID 1845191); note: nearly all actives have a fitted effect of over 65% in size; for activity, negative = inhibition: % is set by controls: 0 for no effect and ±100 for the full control effect
# How it was run: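 GPX1 10 nM, GR 100 nM, GSH 1 mM, NADPH 0.5 mM, CHP 0.5 mM (final). 30-min cpd preincubation, RT. Ex340/Em450 read t=0, t=15 min.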
# [6] = qHTS drug screen for cell cycle checkpoint inhibitors in PARPi-resistant BRCA-mutant ovarian cancer cell lines. (AID 1963452; calls by dose curve); conditions: PEO1/OlaR viability, CellTiter-Glo luminescence, 96 h, stronger effect = lower value
# How it was run: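 PEO1, PEO4 and PEO1/OlaR ovarian cancer cells, 600 per well, exposed 96 h at 37C to a dilution series. Viability read by CellTiter-Glo luminescence, normalized to DMSO and empty wells; activity summarized as Z-AUC.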
# [7] = molecular target: Calcium and integrin-binding protein 1 (Homo sapiens) (UniProt Q99828); experiment: Primary qHTS for Identification of Calcium Integrin Binding Protein 1 (CIB1) Competitor (AID 1508620);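 note: GST tagged CIB1 binding a fluorescein labelled alphaIIb integrin peptide tracer; top concentration of the series differs between compounds; % is set by controls: 0 for no effect and ±100 for the full control effect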
# How it was run: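 Fluorescence polarization competition: CIB1-GST (1 uM final) preincubated with compound 15 min at room temperature, then FITC-labeled alphaIIb peptide (100 nM final) added for another 15 min. Polarization read at Ex 480/Em 540.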
# [8] = molecular target: Phospholipid hydroperoxide glutathione peroxidase GPX4 (Homo sapiens) (UniProt P36969); experiment: Primary qHTS Assay for Inhibitors of Recombinant Selenoprotein Glutathione Peroxidase 4 (GPX4) (AID 1845192); conditions: outcome: dose series up to 50 µM unless noted; note: series mostly up to about 50 µM; % is set by controls: 0 for no effect and ±100 for the full control effect; nearly all actives have a fitted effect of over 65% in size
# How it was run: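 qHTS, GR-coupled: GPX4 200 nM + cpd 30 min RT → GSH 1 mM, NADPH 0.5 mM, GR 100 nM → CHP 0.5 mM start; fluor 340/450 at t0 and t15 min; no-enzyme wells as control.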
# [9] = measured here: PEO1 parental Z-AUC
# Sequence of Glutathione peroxidase 1 (Homo sapiens) (P07203 whole entry, looked up): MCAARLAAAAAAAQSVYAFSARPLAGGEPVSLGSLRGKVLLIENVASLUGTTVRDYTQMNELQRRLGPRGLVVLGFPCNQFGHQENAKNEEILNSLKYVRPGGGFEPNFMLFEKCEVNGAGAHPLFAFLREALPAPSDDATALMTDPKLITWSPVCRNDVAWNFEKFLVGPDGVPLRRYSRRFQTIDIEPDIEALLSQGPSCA
# Sequence of Calcium and integrin-binding protein 1 (Homo sapiens) (Q99828 whole entry, looked up): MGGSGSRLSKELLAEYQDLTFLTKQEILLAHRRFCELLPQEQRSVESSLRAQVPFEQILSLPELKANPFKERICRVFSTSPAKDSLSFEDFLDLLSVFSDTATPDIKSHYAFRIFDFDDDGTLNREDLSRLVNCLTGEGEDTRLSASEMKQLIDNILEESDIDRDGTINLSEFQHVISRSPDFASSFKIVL
# Sequence of Phospholipid hydroperoxide glutathione peroxidase GPX4 (Homo sapiens) (P36969 whole entry, looked up): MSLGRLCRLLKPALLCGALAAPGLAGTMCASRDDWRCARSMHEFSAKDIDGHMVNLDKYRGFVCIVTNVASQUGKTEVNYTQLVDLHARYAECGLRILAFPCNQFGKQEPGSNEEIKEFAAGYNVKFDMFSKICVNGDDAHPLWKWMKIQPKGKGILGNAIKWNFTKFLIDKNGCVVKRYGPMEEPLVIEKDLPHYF
smiles,measurement,setting,value
CN(C)CCNC(=O)c1cccn2c(=O)c3cc4ccccc4cc3nc12,Potency,[1],1190 nM (active)
same,Potency,[2],1190 nM (active)
same,Potency,[3],668 nM (active)
same,Potency,[4],668 nM (active)
same,"activity, negative = inhibition",[5],2.53% [at 9.52 µM] (inactive)
COC(=O)c1ccc(=O)c2nc3/c(=C/O)c(O)cc(=O)c3[nH]c12,Potency,[1],inactive
same,Potency,[2],inactive
same,Potency,[3],5170 nM (active)
same,Potency,[4],13000 nM (active)
same,Potency,[5],inactive
Cc1[nH]c(/C=C2\C(=O)Nc3ccccc32)c(C)c1CCC(=O)O,Potency,[1],inactive
same,Potency,[2],inactive
same,Potency,[3],inactive
same,Potency,[4],inactive
same,Potency,[5],inactive
same,Z-AUC,[6],0.922 (inactive)
same,Z-AUC,[6]; [9],0.668
same,Z-AUC,[6]; measured here: PEO4 Z-AUC,0.162
COc1cc(OC)c(/C=C2\C(=O)Nc3ccccc32)c(OC)c1,Potency,[1],920 nM (active)
same,Potency,[2],920 nM (active)
same,Potency,[3],1030 nM (active)
same,Potency,[4],920 nM (active)
Cc1nc(CN(C)c2ncnc3ccc(-c4ccc5c(c4)OCO5)cc23)cs1,Potency,[1],16400 nM (active)
same,Potency,[2],20600 nM (active)
same,outcome,[7],inactive
same,Potency,[3],8200 nM (active)
same,Potency,[4],9200 nM (active)
same,Potency,[5],inactive
O=C1/C(=C/c2ccc(O)c(O)c2)Oc2ccccc21,Potency,[1],inactive
same,Potency,[2],inactive
same,Potency,[3],1840 nM (active)
same,Potency,[4],2060 nM (active)
Cc1cc(N2CCOCC2)cc2[nH]c(-c3c(NCC(O)c4cccc(Cl)c4)cc[nH]c3=O)nc12 (stereo not drawn),Potency,[1],2060 nM (active)
same,Potency,[2],5800 nM (active)
same,Potency,[3],1640 nM (active)
same,Potency,[4],1460 nM (active)
OCCn1cc(-c2ccc3c(c2)CC/C3=N\O)c(-c2ccncc2)n1,Potency,[1],inactive
same,Potency,[2],inactive
same,Potency,[5],inactive
same,Potency,[8],inactive
same,Z-AUC,[6],2.52 (inactive)
same,Z-AUC,[6]; [9],1.44
same,Z-AUC,[6]; measured here: PEO4 Z-AUC,1.33
Cc1cncc2cccc(S(=O)(=O)N3CCCNC[C@@H]3C)c12,Potency,[1],6510 nM (active)
same,Potency,[2],1640 nM (active)
same,Potency,[3],13000 nM (active)
same,Potency,[4],3660 nM (active)
Cc1cc2ncc(-c3ccccc3)nc2cc1C,Potency,[1],inactive
same,Potency,[2],inactive
same,Potency,[3],inactive
same,Potency,[4],inactive
CN1CCC(c2c(O)cc(O)c3c(=O)cc(-c4ccccc4Cl)oc23)C(O)C1 (stereo not drawn),Potency,[1],231 nM (active)
same,Potency,[2],517 nM (active)
same,Potency,[3],291 nM (active)
same,Potency,[4],259 nM (active)
CN1CCCN(C(=O)c2cccc(-c3ccc(/C=C4\C(=O)Nc5ccc(Cl)cc54)o3)c2)CC1,Potency,[1],8200 nM (active)
same,Potency,[2],9200 nM (active)
same,Potency,[3],231 nM (active)
same,Potency,[4],231 nM (active)
Cc1ccc(NS(=O)(=O)c2cc3c(cc2NCCO)NC(=O)CC3)cc1C,Potency,[1],inactive
same,Potency,[2],inactive
same,outcome,[7],inactive
same,Potency,[3],inactive
same,Potency,[5],inactive
Nc1ncnc2c1nc(Cl)n2C1O[C@H](CO)[C@@H](O)[C@H]1O (stereo partly drawn),Potency,[1],2910 nM (active)
same,Potency,[2],1840 nM (active)
same,Potency,[3],2590 nM (active)
same,Potency,[4],1840 nM (active)
